Shown are actives, neighbours in structure and some others; about 3.5% of the full set was active somewhere.
Anthrax LF prot: anthrax lethal factor protease inhibition | inhibition, % at 10 µM | P15917 | 0.12% of 360,000 active | multiplex microsphere protease cleavage assay, LF; note: plate controls were buffer without enzyme for full effect and enzyme alone for no effect
BoNT F protease: inhibitors of Botulinum neurotoxin F light chain protease. Multiplex microsphere protease cleavage assay, flow cytometry. inhibition, % at 10 µM. 0.22% of 360,000 active. AID 588497; in the data active = inhibition above about 35%, passing the limit was not always enough; inconclusive = no clear call, values can overlap the other calls; note: plate controls were buffer without enzyme for full effect and enzyme alone for no effect
Bead autofluor: counter-screen for toxin protease inhibitors: compound fluorescence. compound autofluorescence counterscreen, microsphere flow cytometry; stronger effect = higher value. fluorescence intensity (concentration not given with the values). 3.1% of 360,000 active; in the data active = fluorescence intensity above about 16000; inconclusive = no clear call, values can overlap the other calls
BoNT-A LC inh2: BoNT A light chain protease inhibition; 0.17% of 360,000 active; multiplex microsphere protease substrate cleavage, flow cytometry; AID 588499; inhibition, % at 10 µM; note: plate controls were buffer without enzyme for full effect and enzyme alone for no effect
The depositor's hits bear a star; ? = inconclusive. Cut-off read from the data, not from the text of the source, unless noted: active = inhibition above about 30%; inconclusive = no clear call, values can overlap the other calls; inactive = below that.

SMILES	Anthrax LF prot	BoNT F protease	Bead autofluor	BoNT-A LC inh2
CCc1ccc(C(C#N)=CC=Cc2ccccc2)cc1	-19	2	2790	0
O=c1cc(-c2ccccc2Cl)c2c([nH]1)CCC2	-9	-9	5713	-1
O=C(NCCNc1ccc(Cl)cc1[N+](=O)[O-])c1ccccc1F	-8	?	4266	-3
CCn1c(SC(=O)NC2CCCCC2)nnc1-c1cccs1	-3	-1	16821*	-1
COc1ccccc1-c1ccc(=O)n(CC(=O)NCc2ccc3c(c2)OCO3)n1	-3	1	22769*	3
Cc1c(CC(=O)O)c(=O)oc2c(C)c(OCc3ccc(F)cc3F)ccc12	-5	7	3764	-1
Cc1cc(C)c(C(=O)COC(=O)c2nn(C)c(=O)c3ccccc23)cc1C	0	-3	8140	2
C=CCn1c(=NC(=O)c2cc(-c3cccs3)nc3ccccc23)sc2cc(S(N)(=O)=O)ccc21	8	5	2634	18
CCCNc1cc(C)c(C#N)c2nc3ccccc3n12	-7	1	3286	0
CCn1c(O)c(/C=N/N=C/c2ccccc2)c2ccc(C3=NNC(=O)CC3)cc21	-2	0	22930*	2
O=C(CN(c1ccc(F)cc1)S(=O)(=O)c1ccc2c(c1)OCCO2)NCC1CCCO1 (stereo not drawn)	2	1	22449*	1
CC1(C(=O)NC2CCCCC2)CCC(=O)N1Cc1cccs1 (stereo not drawn)	3	-3	5138	0
COC(=O)[C@@]12CCCN1[C@H](c1ccc(-c3ccc4c(c3)OCO4)cc1)[C@H]1C(=O)N(C)C(=O)[C@H]12	-7	-4	4003	0
CC12CCC(=O)N1C(C(=O)Oc1cccc(F)c1)CS2 (stereo not drawn)	-4	0	3053	0
Cc1cc(NC(=O)CSc2nnc3ccccn23)no1	-4	15	17051*	-5
Cc1ccc(CNC(=O)Cn2ccc3cc(S(=O)(=O)N4CCCCCC4)ccc32)cc1	-2	-3	4371	-3
C=CCn1c(SCC(=O)N2CCCC2)nc2scc(-c3cccs3)c2c1=O	-1	-5	21895*	-5
CCc1nnc(NC(=O)CCN2C(=O)c3ccccc3C2=O)s1	-2	-2	22862*	0
COC(=O)c1cc(S(=O)(=O)NCCCN2CCCC2=O)cn1C	0	-4	5171	-1
Cc1cc(C)n2nc(S(=O)(=O)N(C)Cc3ccccc3)nc2n1	0	2	19864*	?
CC1(C)CC(=O)C(C(C2=C(O)CC(C)(C)CC2=O)c2cccc(O)c2)C(=O)C1 (stereo not drawn)	-2	-4	20599*	?
C=CCN1C(=O)C(C)(C)Nc2ccccc21	3	1	20000*	?
Clc1ccc(Oc2cnc3ccccc3n2)cc1	-3	-4	24944*	-2
CCC(C)(C)C1CCC(NC(=O)N2CCN(c3ccccc3O)CC2)CC1 (stereo not drawn)	23	-7	3457	0
O=C(NCc1ccc2c(c1)OCO2)Nc1ccc(F)cc1	6	3	5899	0
SMILES	Anthrax LF prot	BoNT F protease	Bead autofluor	BoNT-A LC inh2
CC1=Nn2c(nnc2-c2cc(-c3ccccc3)n[nH]2)SC1	-2	-24	4836	-1
COc1ccccc1C(=O)Nc1ccc2c(c1)OCO2	-1	-2	23284*	1
NC(=O)C1(N2CCCCC2)CCN(CC(=O)Nc2cc(Cl)ccc2Cl)CC1	-4	-6	24349*	-3
CCOCCNC(=O)c1ccccc1C(=O)NCCOCC	-1	-5	17947*	-4
COc1ccc(C(=O)NCCCN2CCCC2=O)cc1	-5	-12	4029	-1
CCCCOc1ccc(C(=O)OCC(=O)Nc2cc(C)on2)cc1	-1	4	4382	-1
CC1CCCN(C(=O)CSc2nc3ncccc3[nH]2)C1 (stereo not drawn)	-2	3	3157	1
CCOC(=O)CN1C(=O)C(CC)Oc2ccc(Cl)cc21 (stereo not drawn)	-1	-5	21455*	-4
O=C(N/N=C/c1ccc(Cl)cc1Cl)c1cccc(F)c1	-1	1	22364*	0
CC(C)C(NC(=O)c1c(F)cccc1F)C(=O)N1CCN(S(=O)(=O)/C=C/c2ccccc2)CC1 (stereo not drawn)	-1	-9	5741	0
COC(=O)/C(=C1/Oc2cc(C)oc(=O)c2S1)C(F)(F)F	-8	5	21329*	?
O=C(CSc1nnc(-c2ccccc2O)o1)N1CCc2ccccc2C1	1	-1	20351*	?
